Where “and” joins values, the source holds several entries; their conditions need not be identical. Equal entries are not always repeated. About 970 (0.31%) of roughly 310,000 compounds were called active.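 The calls were made as follows: active = every replicate shows inhibition above about 80%, whatever the replicate mean (limit read from the data); inconclusive = mean inhibition reaches the set limit but some replicate falls short; inactive = the rest.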 Many of the other results were omitted from the sample, so actives are more common in it than they were.

This assay can be described thus: reduced ATP signal of yeast carrying P. falciparum Hsp90 – S. cerevisiae, BacTiter-Glo luminescence, single point, set 2, antimalarial PfHsp90 inhibitor project, primary screen (AID 504621).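 Also: yeast relying on Plasmodium falciparum Hsp90 in place of its own; 0% = DMSO neutral controls and 100% = 20 µM radicicol positive controls.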 The conditions noted are these: S. cerevisiae expressing PfHsp90, growth, 48 h, at 9.4 µM, stronger effect = higher value, yeast lacking PDR1 and PDR3 efflux regulators.
For `Nc1ccc2c(c1)C(O)c1ccc(Cl)cc1-2` (stereo unspecified), the inhibition (commonly the drop in the measured response relative to a control, in per cent) was -1.88% (inactive).

Turning to `O=C(Nc1ccccc1Cl)/C(Cl)=C(\Cl)S(=O)c1ccccc1` (stereo unspecified), the inhibition was 127% (active). To `O=C(NNC(=O)c1ccccc1O)c1ccccc1O` belongs -9.27% (inactive); to `O=C(Nc1cccnc1)c1ccc(Cl)c([N+](=O)[O-])c1`, 15.1% (inactive). To `c1ccc(CCc2ccccn2)cc1` belongs 12.1% (inactive); to `O=C(Cc1ccccc1)NC(=S)Nc1ccc(N2CCCCC2)cc1`, -35.9% (inactive); to `O=C(Nc1ccccc1)c1ccco1`, 1.65% (inactive). Then `O=C(O)C(CCc1ccccn1)c1ccccc1` (stereo unspecified), with -16% (inactive); and `CC(C)C[C@H]1CN([C@@H](CC(C)C)CN2CCC[C@@H]2CN2C(=O)C(=O)NC[C@@H]2Cc2ccccc2)C(=O)C(=O)N1CCc1ccccc1`, with 1.81% (inactive); and `COc1ccc(C(=O)/C=C/c2ccc(-c3ccccc3)cc2)cc1CSCC(=O)O`, with 105% (active). Regarding `CC(C)(C)OC(=O)N(Cc1ccccc1)Cc1ccc(OCc2cccc(NC(=O)c3ccccc3)c2)cc1`, the inhibition was 25% (inactive). To `COc1ccc(C(CNC(=O)c2cccc(S(=O)(=O)Nc3ccc(Br)cc3)c2)N(C)C)cc1` (stereo unspecified) belongs 3.14% (inactive); to `Cc1cccc(NC(=O)c2nc(S(=O)(=O)Cc3ccccc3)ncc2Cl)c1`, 98.3% (active). Then `O=C(Nc1ccc2ccccc2c1[N+](=O)[O-])c1ccccc1`, with -14.2% (inactive). Then `C=CC(=O)Nc1ccc(Nc2ccnc(Nc3ccc(N4CCN(C)CC4)cc3)n2)cc1`, with 1.37% (inactive); and `COc1cccc(C=CC(=O)C=CC=Cc2ccccc2)c1`, with 16.4% (inactive); and `COc1cc(C(=O)NCc2ccncc2)cc(Br)c1OCc1ccccc1`, with 46.3% (inactive).

Regarding `O=C(Cc1ccc(Cl)c(Cl)c1)Nc1ccc(SC(F)F)cc1`, the inhibition was 12.6% (inactive). Then `CCN(CC)S(=O)(=O)c1ccc(N2CCCC2)c(NC(=O)c2ccc([N+](=O)[O-])o2)c1`, with 7.78% (inactive); and `CCN1CCC(O)(/C=C/c2ccc(C)cc2)C(C(=O)/C=C/c2ccc(C)cc2)C1` (stereo unspecified), with 19.6% (inactive); and `CC(C)NC(=O)c1ccc(Cl)cc1Cl`, with -8.78% (inactive). As to `c1ccc(C(=NNc2nc3ccccc3s2)c2ccccn2)cc1`, the inhibition is 108% (active). On to `Cc1cccnc1NC(=O)c1cccc(S(=O)(=O)N2CCN(c3ccc(F)cc3)CC2)c1`, for which the inhibition was -4.19% (inactive).

As to `CCOC(=O)c1ccc(N2C(=O)CC(N3CC(C)OC(C)C3)C2=O)cc1` (stereo unspecified), the inhibition is 11.2% (inactive). Then `CCCCC(=O)Nc1ccc(C(=O)Nc2cc(C(F)(F)F)ccc2Cl)cc1`, with -1.45% (inactive); and `Oc1c(CN2CCN(c3ccc(F)cc3)CC2)cc(Cl)c2cccnc12`, with 136% (active). Then `OCCN1CCN(CCO)C1=S`, with 15.3% (inactive). On to `CC(C)OC(=O)c1ccc(NCc2cc(O)ccc2O)cc1Cl`, for which the inhibition is 121% (active). For the molecule `Cc1ccc2c(O)c(Cc3ccccc3)c(=O)[nH]c2n1`, the inhibition was -3.48% (inactive).

`O=C(Nc1ccccc1Cl)O/N=C(/c1ccccc1)c1ccccn1`: the inhibition is 9.66% (inactive). To `O=[N+]([O-])c1ccc(C=NN=Cc2ccc([N+](=O)[O-])cc2)cc1` belongs -1.39% (inactive). Turning to `O=C(Nc1nc(-c2ccco2)c(-c2ccco2)s1)c1ccco1`, the inhibition was 92% (active). To `Cc1[nH]n(-c2ccccc2)c(=O)c1N=Nc1ccccc1C(=O)N1CCCCC1` belongs 9.24% (inactive); to `O=C(NCc1ccc2c(c1)OCO2)c1c(-c2ccsc2)sc2ccccc12`, 20.1% (inactive). On to `Cc1nn(-c2ncccn2)c2c1C(=O)CC(C)(C)C2Br` (stereo unspecified), for which the inhibition was -6.87% (inactive). To `Oc1ccc2ccccc2c1N=Nc1nccs1` belongs 131% (active); to `CSc1ncc(Cl)c(C(=O)Nc2cc(C)ccc2C)n1`, 7.23% (inactive). Turning to `O=C(OC12CC3CC(CC(C3)C1)C2)c1ccc(NCc2cc(O)ccc2O)cc1`, the inhibition was 124% (active).

For `Cc1ccc2nc(-c3ccncc3)cc(C(=O)Nc3ccncc3)c2c1`, the inhibition was -8.61% (inactive). Then `CC[C@]12c3[nH]c4ccc(OC)cc4c3CCN1C(=O)C(CC(=O)NCc1ccco1)C[C@@H]2C(=O)N1CCN(C(=O)C2CC2)CC1` (stereo partly specified), with 0.556% (inactive).

On to `Cc1cccc(CS(=O)(=O)c2ncc(Cl)c(C(=O)Nc3ccc(F)cc3)n2)c1`, for which the inhibition is 105% (active). `O=C(O)c1ccc(NN=CC2=C(N3CCOCC3)/C(=C/c3ccccc3)CC2)cc1`: the inhibition is -30.6% (inactive).

In the case of `Cc1cc2c(cc1C)NC1(C[C@H]3CCC(=O)N4CC[C@@H](C1)[C@@H]34)C(=NC(C)(C)CC(C)(C)C)N2` (stereo partly specified), the inhibition was 3.65% (inactive).

Take `O=C1/C(=C\c2ccc(O)cc2)CCC1CNc1ccc(Cl)cc1` (stereo unspecified): the inhibition was 42.3% (inactive). Then `CN(CCc1ccccc1)C(=O)c1cccc(NC(=O)Cc2cccc(NC(=O)C3CCCN(C(=O)CCc4ccccc4)C3)c2)c1` (stereo unspecified), with -1.39% (inactive).

For the molecule `COc1ccccc1NC(=O)N(O)C1(C#N)CCCCC1`, the inhibition is -17.6% (inactive). Then `O=C(c1ccccc1)N1N=C(c2ccccc2O)CC1c1ccc(Br)cc1` (stereo unspecified), with -6.75% (inactive). To `NS(=O)(=O)c1ccc(CCNC(=O)c2ccc(Cl)c(S(=O)(=O)N3CCCCCC3)c2)cc1` belongs -11.9% (inactive). `CCN1C[C@@H]2[C@@H]3C(=O)N(C)C(=O)[C@@H]3[C@](C)(C1=O)N2C(=O)c1ccccc1`: the inhibition is -20.8% (inactive). Then `CC(C)(C)c1cc(C(=O)N/N=C/c2ccc([N+](=O)[O-])s2)n[nH]1`, with -5.37% (inactive). Consider `Cc1cc(OCCCC(=O)Nc2cc(S(=O)(=O)N3CCOCC3)ccc2N2CCOCC2)ccc1Cl`, for which the inhibition was -7.69% (inactive). With `O=C(C[C@H]1C/C=C\C[C@@H](NC(=O)OCC2c3ccccc3-c3ccccc32)C(=O)O[C@@H](c2ccccc2)CNC1=O)N[C@H](CO)Cc1ccccc1`, the inhibition is -13.9% (inactive).

On to `Cc1ccc(/C=N/NC(=O)c2cc3ccccc3cc2O)o1`, for which the inhibition was -3.13% (inactive). Then `NC(=O)C1CCN(C(=O)c2cc(S(=O)(=O)N3CCN(c4ccccc4)CC3)ccc2Cl)CC1`, with -2.95% (inactive); and `CC(=O)Oc1ccc(OC(C)=O)c2c1C1C=CC2CC1`, with -4.99% (inactive). As for `CCN1/C(=C\c2ccc3ccccc3[n+]2CC)Sc2cc(C)ccc21`, the inhibition was 87.5% (active). Then `Cc1c[n+]([O-])ccc1[N+](=O)[O-]`, with 4.7% (inactive). Then `CN(CCc1ccccc1)C(=O)c1cccc(NC(=O)Cc2cccc(NC(=O)C3CCCN(C(=O)C4CCC4)C3)c2)c1` (stereo unspecified), with 10.6% (inactive). For `COc1ccc(S(=O)(=O)NC(C)C(=O)Nc2cccc([N+](=O)[O-])c2)cc1` (stereo unspecified), the inhibition is 4.61% (inactive). To `O=c1nc2s/c(=C\c3ccco3)c(=O)n2nc1Cc1ccccc1` belongs 109% (active).

As for `Fc1ccccc1COc1cccc2cccnc12`, the inhibition is 5.74% (inactive). Then `Cn1nccc1C(=O)N1CCCC(C(=O)c2ccc(Oc3ccccc3)cc2)C1` (stereo unspecified), with -45.9% (inactive). Then `C#CCOCCOCCOCCNc1nc(N2CCOCC2)nc(N2CCN(C(=O)[C@H](Cc3ccc(O)cc3)n3cc(CCO)nn3)CC2)n1`, with 2.07% (inactive); and `COc1ccc(C2=Nn3c(nnc3-c3ccccc3OC)SC2)cc1OC1CCCC1`, with 1.24% (inactive). Then `CC1(C)N=C(N)NC(Nc2ccc(Cl)cc2)=N1`, with 7.88% (inactive); and `Oc1c(Cl)cc(Cl)c(Cl)c1Cc1c(O)c(Cl)cc(Cl)c1Cl`, with 108% (active).

Turning to `C=CC[C@@H](Cc1ccc(F)cc1)C(=O)OC[C@H]1CCCN1C(=O)[C@H](CC=C)CC(=O)N(CCO)Cc1ccccc1`, the inhibition is 6.25% (inactive).

For `O=C(NN=Cc1ccc([N+](=O)[O-])cc1)C1CC1`, the inhibition was -9.96% (inactive). To `O=C(/C=C/c1cccc([N+](=O)[O-])c1)N1CCN(Cc2ccccc2)CC1` belongs 0.555% (inactive); to `COc1ccc(Cn2cc(CN3CCS(=O)(=O)N(Cc4ccc(-c5cccc(Cl)c5)cc4)C(C)C3=O)nn2)cc1` (stereo unspecified), -24.7% (inactive). Regarding `O=C1C(Cl)=C(Oc2ccccc2)C(=O)c2ccccc21`, the inhibition is 104% (active). To `COc1ccc(-c2nn(-c3ccccc3)cc2/C=N/Nc2ccccn2)cc1OC` belongs -22% (inactive).

As for `O=C(Cc1nc2ccccc2[nH]c1=O)c1ccc(Cl)cc1`, the inhibition is -1.68% (inactive).

For the molecule `OCC1(CO)CC2(C1)CC(CO)(CO)C2`, the inhibition was 6.26% (inactive). Then `COc1ccc2sc(-c3ccc(N(C)C)cc3)c(-c3ccc4cc[nH]c4c3)c2c1`, with -6.56% (inactive); and `O=[N+]([O-])c1ccc(N=NNc2ccc([N+](=O)[O-])cc2)cc1`, with -30.4% (inactive); and `O=C(Nc1ccn(CCCNCc2ccc3[nH]ccc3c2)c(=O)n1)OCc1ccccc1`, with -7.16% (inactive). In the case of `O=C(Cc1ccc(S(=O)(=O)N2CCOCC2)s1)Nc1ccc(Br)c(C(F)(F)F)c1`, the inhibition is 0.787% (inactive). Then `C/C(=N\Nc1ccc(Cl)nn1)c1ccccc1O`, with 2.56% (inactive). Then `O=C1/C(=C\c2ccc([N+](=O)[O-])cc2)CS(=O)(=O)C/C1=C/c1ccc([N+](=O)[O-])cc1`, with 104% (active). Then `CCCCN(C(=O)CSCc1ccc(C)cc1)c1c(N)n(Cc2ccccc2)c(=O)[nH]c1=O`, with -17.2% (inactive); and `O=C(Cn1c[n+](CC(=O)c2ccc([N+](=O)[O-])cc2)cn1)c1ccc([N+](=O)[O-])cc1`, with -20.5% (inactive) and -1.84% (inactive). On to `O=C(Nn1cnnc1)c1ccc([N+](=O)[O-])cc1`, for which the inhibition is 10.8% (inactive). Then `CC(=O)OCC1(O)CC23CCC4c5ccoc5CCC4(C)C2CCC1C3` (stereo unspecified), with -29.4% (inactive); and `Cc1cc(-c2n[nH]c(=S)n2/N=C/C(Br)=C/c2ccccc2)n[nH]1`, with 109% (active). Then `COc1ccc2sc(-c3ccc(N(C)C)cc3)c(C#CCO)c2c1`, with 15% (inactive); and `O=C(CSc1ccc(-c2ccccn2)nn1)Nc1ccccc1`, with 119% (active). To `Cc1ccc2nc(Nc3ccccc3)cc(C)c2c1` belongs -1.32% (inactive); to `COc1ccc(CCC(=O)Nc2ccc(Cl)c(S(=O)(=O)N3CCOCC3)c2)cc1OC`, -12.1% (inactive). Turning to `O=C(/C=C/c1ccc(Cl)c([N+](=O)[O-])c1)c1cccnc1`, the inhibition is 104% (active). Then `COc1ccc(C(=O)Nc2cccc(/C=C(/CCC(=O)O)c3nc4ccccc4s3)c2)cc1`, with -6.48% (inactive).
